Data from PubChem BioAssay AID1159580 (chemical genetic matrix, 2015).
Values joined by “and” are separate entries in the source; they are usually repeats but may differ in a detail not shown here. Identical values can stand only once. The campaign covered roughly 5,500 compounds. About 2,000 (36%) were called active. Roughly 18% stayed inconclusive and do not appear here. Rule as the data show it: active = normalized growth mostly below about 0.91 (no sharp cut-off); inconclusive = no clear call, values can overlap the other calls; inactive = mostly above about 0.92. The list shows a part of the results.

Assay: chemical genetic growth profiling, strain panel (AID 1159580);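 also: tested at 20 µM; growth read once vehicle control cultures reached saturation at 30 °C; 1 = growth at the plate median or of vehicle wells; lower values mean less growth of the strain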
Conditions: S. cerevisiae deletion strains, growth OD

Measured: normalized growth

NC(=O)CN1CCCC1=O
inactive: locus YAL013W, strain DEP1, hits give low values 1.01 and 1 | locus YAL021C, strain ccr4, hits give low values 0.982 | locus YAL026C, strain drs2, hits give low values 0.988 | locus YAL030W, strain snc1, hits give low values 0.992 | locus YAL040C, strain CLN3, hits give low values 0.986 | locus YBL061C, strain skt5, hits give low values 0.985 | locus YBR009C, strain hhf1, hits give low values 1 | locus YBR021W, strain FUR4, hits give low values 1.02 | locus YBR023C, strain chs3, hits give low values 0.991 | locus YBR171W, strain sec66, hits give low values 0.982 | locus YBR229C, strain ROT2, hits give low values 1.01 | locus YBR231C, strain swc5, hits give low values 1 | locus YBR279W, strain paf1, hits give low values 0.99 | locus YCL011C, strain gbp2, hits give low values 0.999 | locus YCL016C, strain dcc1, hits give low values 0.986 | locus YCL029C, strain bik1, hits give low values 1.02 | locus YCL061C, strain MRC1 (second series), hits give low values 1 | locus YCL061C, strain MRC1, hits give low values 0.981 | locus YCL069W, strain vba3, hits give low values 0.996 | locus YCR088W, strain abp1, hits give low values 0.978 | locus YDL005C, strain med2, hits give low values 0.996 | locus YDL035C, strain GPR1, hits give low values 1.02 | locus YDL040C, strain nat1, hits give low values 0.993 | locus YDL074C, strain BRE1, hits give low values 0.985 | locus YDL101C, strain DUN1, hits give low values 0.999 | locus YDL134C, strain PPH21, hits give low values 1.02 | locus YDL185W, strain tfp1, hits give low values 1.01 | locus YDL192W, strain arf1, hits give low values 1.01 | locus YDR001C, strain nth1, hits give low values 0.993 | locus YDR069C, strain doa4, hits give low values 1 | locus YDR101C, strain arx1, hits give low values 0.991 | locus YDR137W, strain rgp1, hits give low values 0.98 | locus YDR159W, strain sac3, hits give low values 1.01 | locus YDR162C, strain NBP2, hits give low values 1.01 | locus YDR195W, strain ref2 0.976 | locus YDR297W, strain sur2, hits give low values 0.989 | locus YDR318W, strain mcm21, hits give low values 1.01 | locus YDR334W, strain swr1, hits give low values 0.979 | locus YDR335W, strain msn5, hits give low values 0.989 | locus YDR363W, strain ESC2, hits give low values 0.983 | locus YDR388W, hits give low values 1.01 | locus YDR392W, strain spt3, hits give low values 0.916 | locus YDR502C, strain sam2, hits give low values 1.01 | locus YEL003W, strain gim4, hits give low values 0.999 | locus YEL037C, strain rad23, hits give low values 0.986 | locus YEL061C, strain CIN8 (second series), hits give low values 0.984 | locus YEL061C, strain CIN8, hits give low values 1.01 | locus YER002W, strain NOP16, hits give low values 1 | locus YER015W, strain faa2, hits give low values 1.01 | locus YER016W, strain bim1, hits give low values 0.996 | locus YER110C, hits give low values 1.02 | locus YER111C, strain swi4, hits give low values 0.988 | locus YER155C, strain BEM2 (second series), hits give low values 0.975 | locus YER155C, strain BEM2, hits give low values 1.01 | locus YER167W, strain BCK2, hits give low values 1.01 | locus YFR010W, strain ubp6, hits give low values 0.972 | locus YGL078C, strain dbp3, hits give low values 1.02 | locus YGL086W, strain mad1, hits give low values 1 | locus YGL167C, strain pmr1, hits give low values 0.986 | locus YGL173C, strain kem1, hits give low values 0.998 | locus YGL227W, strain vid30, hits give low values 0.998 | locus YGL240W, strain doc1, hits give low values 0.993 | locus YGL248W, strain PDE1, hits give low values 0.994 | locus YGL253W, strain hxk2, hits give low values 1 | locus YGR078C, strain PAC10, hits give low values 0.991 | locus YGR135W, strain pre9, hits give low values 1.02 | locus YGR252W, strain gcn5, hits give low values 0.997 | locus YHR013C, strain ard1, hits give low values 0.963 | locus YHR027C, strain rpn1, hits give low values 0.988 | locus YHR030C, strain SLT2, hits give low values 1 and 0.994 | locus YHR079C, strain IRE1 (second series), hits give low values 1.01 | locus YHR079C, strain IRE1, hits give low values 0.995 | locus YHR094C, strain hxt1, hits give low values 1.01 | locus YHR129C, strain ARP1, hits give low values 1.01 | locus YHR142W, strain chs7, hits give low values 0.971 | locus YHR200W, strain rpn10, hits give low values 1.01 | locus YIL066C, strain RNR3, hits give low values 1.01 | locus YIL073C, strain SPO22, hits give low values 1.08 | locus YIL125W, strain kgd1, hits give low values 1.01 | locus YIR030C, strain dcg1, hits give low values 1.01 | locus YJL092W, strain hpr5, hits give low values 0.989 | locus YJL095W, strain BCK1 (second series), hits give low values 0.995 | locus YJL095W, strain BCK1, hits give low values 0.992 and 0.977 | locus YJL115W, strain asf1, hits give low values 0.985 | locus YJL129C, strain trk1, hits give low values 0.998 | locus YJL134W, strain LCB3, hits give low values 0.997 | locus YJL154C, strain vps35, hits give low values 0.987 | locus YJL164C, strain tpk1, hits give low values 0.998 | locus YJL166W, strain qcr8, hits give low values 0.968 | locus YJL168C, strain set2, hits give low values 1 | locus YJL187C, strain SWE1 (second series), hits give low values 1 | locus YJL187C, strain SWE1, hits give low values 0.982 | locus YJR043C, strain POL32, hits give low values 1.01 | locus YJR066W, strain TOR1, hits give low values 0.951 | locus YJR075W, strain HOC1, hits give low values 1 and 0.993
